HTR5A inv ag: counter-screen for OPRM1-OPRD1 inverse agonists: human HTR5A inverse agonism; HTR5A cell line, luminescence; inhibition, % at 9.3 µM; hit rate 0.083% among 340,000; in the data active = inhibition mostly above about 23%, no sharp cut-off; inactive = mostly below about 18%;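 also: 0% = cells with DMSO and 100% = no-cell wells with DMSO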
Target sequence (P47898 whole entry, looked up): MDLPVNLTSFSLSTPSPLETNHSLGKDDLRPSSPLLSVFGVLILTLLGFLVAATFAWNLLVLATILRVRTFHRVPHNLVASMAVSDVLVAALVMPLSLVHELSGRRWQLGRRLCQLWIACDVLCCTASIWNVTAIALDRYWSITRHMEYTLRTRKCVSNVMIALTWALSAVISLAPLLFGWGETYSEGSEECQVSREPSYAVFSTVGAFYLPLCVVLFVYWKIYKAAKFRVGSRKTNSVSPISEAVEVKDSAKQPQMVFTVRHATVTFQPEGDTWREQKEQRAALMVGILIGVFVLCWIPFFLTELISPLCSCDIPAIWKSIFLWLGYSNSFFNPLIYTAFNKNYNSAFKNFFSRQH
OPRM1-OPRD1 ag: agonists of human mu-delta opioid receptor heterodimerization. cells, OPRM1-OPRD1 heterodimerization, luminescence. activation, % at 9.3 µM. AID 504326. P35372+P41143. hit rate 0.3% among 340,000; in the data active = activation above about 18%;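 also: 0% = vehicle-treated cells and 100% = reference agonist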
OPRM1-OPRD1 inv: inverse agonists of human mu-delta opioid receptor heterodimerization; P35372+P41143; cell-based MOR-DOR heterodimer luminescence, inverse agonism; inhibition, % at 9.3 µM; hit rate 0.21% among 340,000; AID 504357; in the data active = inhibition above about 22%, passing the limit was not always enough;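 also: 0% = cells with DMSO and 100% = wells without cells with DMSO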
HTR5A ag ctr: HTR5A agonism, opioid heterodimer counter-screen | P47898 | HTR5A agonist assay, luminescence, cell-based | activation, % at 9.3 µM | hit rate 0.61% among 340,000; in the data active = activation mostly above about 9.5%, no sharp cut-off; inactive = mostly below about 7.6%;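 also: 0% = cells with vehicle only and 100% = reference agonist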
OPRM1-D1 inv cf: OPRM1-OPRD1 heterodimer inverse agonism, confirmation; cells expressing OPRM1/OPRD1 heterodimer, luminescence; AID 504900; inhibition, % at 9.3 µM; hit rate 20% among 580; shares compounds with OPRM1-OPRD1 inv; in the data active = inhibition above about 32%;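 also: 0% = cells with DMSO and 100% = wells lacking cells with DMSO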
HTR5A inv count: inverse agonist of human HTR5A in OPRM1-OPRD1 counter-screen. shares compounds with OPRM1-OPRD1 inv. HTR5A-expressing cells, luminescence, inverse agonism. inhibition, % at 9.3 µM. 580 tested, under 10 active. AID 504914; call rule not given here;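 also: 0% = cells with DMSO and 100% = no-cell wells with DMSO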
Active calls of the source: *; i = inactive; nt = no result given. This is a sample that favours compounds with a hit; in the whole collection about 1.1% have one here.

SMILES	HTR5A inv ag	OPRM1-OPRD1 ag	OPRM1-OPRD1 inv	HTR5A ag ctr	OPRM1-D1 inv cf	HTR5A inv count
Cc1ccc(OCc2nnc(SC(C)C(=O)O)n2-c2ccccc2)cc1 (stereo not given)	-3	-1	4	1	nt	nt
O=C(NC(=S)Nc1ccccc1O)c1cccnc1	10	-7	35*	-3	23	-9
NC(N)=NC(=O)c1nc(Cl)c(N)nc1N	-36	-1	7	-5	nt	nt
O=C(COC(=O)c1cc[n+]([O-])cc1)Nc1c(Cl)cccc1C(F)(F)F	4	-1	5	2	nt	nt
CCCCC(=O)Nc1cc(OC)c(NC(=O)C2CCCCC2)cc1OC	-4	-2	9	2	nt	nt
Cc1ccc(N/N=C/c2c(O)cc(C)oc2=O)cc1	2	-9	46*	-1	44*	-6
O=C1C(=O)N(CCN2CCCCC2)c2ccccc21	25	-13	72*	-5	74*	4
COCCn1c(SCC(=O)Nc2cc(C)on2)nc2c(c1=O)SCC2	16	-1	2	-6	nt	nt
O=C(c1ccc2c(=O)n(Cc3ccc(Cl)cc3)c(=S)[nH]c2c1)N1CCCC1	-39	5	-25	-2	nt	nt
CC(=O)OCC12COC3c4ccccc4OC(C)(CC1C)C3C2C (stereo not given)	0	0	1	0	nt	nt
Cc1ccc(-c2ccccc2NC(=O)C2C3C=CC(C3)C2C(=O)O)o1 (stereo not given)	-7	-6	34*	-2	-39	1
CC(=O)Nc1ccc(S(=O)(=O)N(Cc2cccnc2)Cc2cc3ccc(C)cc3[nH]c2=O)cc1	8	1	-5	-2	nt	nt
Cc1cc(C(=O)NCC(=O)OCC(=O)NCC2CCCO2)ccc1[N+](=O)[O-] (stereo not given)	17	-2	7	4	nt	nt
FC(F)(F)c1cnc(NNC(=S)Nc2ccccc2Cl)c(Cl)c1	29	-8	43*	-9	44*	35
Cc1ccc(OCC(=O)OCC(=O)c2cccc([N+](=O)[O-])c2)cc1C	19	-8	44*	-5	-26	4
O=C1Nc2ccc(Cl)cc2C12Nc1ccccc1-c1nnc(SCc3ccccc3F)nc1O2 (stereo not given)	4	-9	50*	2	i	-3
CC(=O)Oc1ccc(C23c4ccccc4C2(OC(C)=O)c2cc(OC(C)=O)ccc23)cc1 (stereo not given)	-20	3	-14	5	nt	nt
Cc1nnsc1C(=O)NNc1ccc(C(C)(C)C)cc1	-10	-15	77*	2	-27	10
Cc1cc(C(C)(C)C)ccc1OCC(=O)N/N=C\c1c(C)n(C)n(-c2ccccc2)c1=O	2	1	-5	-1	nt	nt
CCOc1ccccc1NC(=S)N1C2CCC1CC(NC(=O)NC13CC4CC(CC(C4)C1)C3)C2 (stereo not given)	-9	-1	6	2	nt	nt
Cc1ccccc1CN1C(=O)C(O)(CC(=O)c2ccncc2)c2ccccc21 (stereo not given)	3	-8	45*	-1	-84	-32
O=C(CCN1CCN(S(=O)(=O)c2ccc(F)cc2)CC1)Nc1ccccc1F	-34	-3	15	1	nt	nt
O=C(CCC(=O)OCC(=O)c1ccc(Cl)cc1Cl)Nc1cccc2cccnc12	13	-10	55*	-7	-4	-14
O=C(CN1C(=O)C(=O)c2ccccc21)c1ccccc1	19	-11	52*	-5	-163	-19
Cc1ccc(NC(=O)CNCc2ccccc2)c(Br)c1	0	4	-17	0	nt	nt
SMILES	HTR5A inv ag	OPRM1-OPRD1 ag	OPRM1-OPRD1 inv	HTR5A ag ctr	OPRM1-D1 inv cf	HTR5A inv count
O=C(NCc1ccccn1)C(=O)Nc1cccc2ccccc12	-4	-2	9	-2	nt	nt
CC1=CC2=NC(=O)/C(=C\c3cccn3CCOc3cc(C)ccc3C)C(=N)N2O1	9	0	-1	-3	nt	nt
Nn1c(C2CCC2)nc2cc(Cl)ccc2c1=O	18	-3	14	-1	nt	nt
Cc1ccccc1NC(=O)CCC(=O)OCC(=O)c1cccc([N+](=O)[O-])c1	33	-13	60*	-10	i	4
COc1ccccc1NCC(=O)c1ccc(Cl)cc1	1	-3	17	0	nt	nt
CC(=O)N1CCN(c2ncnc3sc(-c4ccccc4)cc23)CC1	4	-2	9	-2	nt	nt
Cc1cccc(NC(=S)NNc2ncc(C(F)(F)F)cc2Cl)c1	49	-9	45*	-2	33*	22
O=C(O)CSc1ccc2ccccc2n1	-5	1	-8	2	nt	nt
CN(C)CCCN(C(=O)c1cc(-c2cccs2)nc2ccccc12)c1nc2ccc(F)cc2s1	-20	5	-26	5	nt	nt
O=C(Nc1ccccc1N1CCCCC1)c1ccc(-c2cccc(Cl)c2)o1	4	-2	13	-1	nt	nt
CCCC(=O)C1=C(O)C(C(=O)OC)C(C)(C)CC1=Nc1ccccc1 (stereo not given)	10	-1	5	-4	nt	nt
Cc1ccc(NC(=S)NNc2ncc(C(F)(F)F)cc2Cl)c(C)c1	11	-8	49*	-11	-98	-4
CCOc1ccc(S(=O)(=O)N2CN3CCN(C3)C2)cc1	-14	-2	9	2	nt	nt
C/C(=N/NC(=O)CNC(=O)c1ccccc1)c1ccc(C)cc1	4	0	0	-1	nt	nt
O=C(NNC(=S)NC(=O)C12CC3CC(CC(C3)C1)C2)c1ccncc1	6	-7	42*	-7	14	-5
O=C1Nc2ccc(F)cc2C12Nc1ccccc1-c1nnc(SCc3ccccc3F)nc1O2 (stereo not given)	10	-11	69*	-4	72*	10
Cn1cnc([N+](=O)[O-])c1Sc1ncccc1N	29*	-9	46*	-12	-4	17
CN(C)S(=O)(=O)c1cccc(C(=O)Nc2ccccc2[N+](=O)[O-])c1	9	-7	34*	-1	8	-8
Cc1cc(C(=O)NNc2ccc(F)cc2)no1	4	-7	36*	1	i	-11
O=S(=O)(NN=C1CCCCC1)c1ccccc1	-18	-1	7	4	nt	nt
CCOC(=O)c1c(N)ssc1=S	23	-6	35*	-1	20	-11
CC(=O)N(C)c1ccc(N=C2C(=O)Nc3ccccc32)cc1	12	-13	57*	-3	i	-3
O=C(CCN1C(=O)C2C3CCC(C3)C2C1=O)OCC(=O)c1cccc([N+](=O)[O-])c1 (stereo not given)	14	-12	62*	0	-8	7
Cc1cc(C(=O)OCC(=O)c2cccc([N+](=O)[O-])c2)c2ccccc2n1	-3	-12	60*	-8	38*	18
O=C(c1ccccc1F)N(Cc1ccccc1)C1CCS(=O)(=O)C1 (stereo not given)	1	1	-7	-2	nt	nt
SMILES	HTR5A inv ag	OPRM1-OPRD1 ag	OPRM1-OPRD1 inv	HTR5A ag ctr	OPRM1-D1 inv cf	HTR5A inv count
CCOC(=O)C1(CCCc2ccccc2)CCN(Cc2nccn2CC)CC1	1	2	-17	9	nt	nt
O=C(CNS(=O)(=O)c1ccccc1)OCC(=O)c1cccc([N+](=O)[O-])c1	14	-12	61*	-8	17	5
CC(=O)C(Sc1nn(C)c(=S)s1)C(=O)Nc1ccccc1 (stereo not given)	16	-16	72*	-11	-266	-38
Cc1ccc(C2C(C(=O)c3cc4ccccc4o3)=C(O)C(=O)N2CCN2CCOCC2)o1 (stereo not given)	-5	-7	42*	0	-351	-19
Nc1nc(-c2ccccn2)nc(N)c1Cc1ccc(Cl)cc1Cl	6	-7	36*	-2	-12	-21
CCOC(=O)c1ccc(-n2c(N)c(C(=O)NCC3CCCO3)sc2=S)cc1 (stereo not given)	-8	-7	34*	-4	i	-32

High-throughput results as filed in PubChem.
